Compound activity: PubChem BioAssay, National Center for Advancing Translational Sciences (NCATS)
Sampled rows, rich in hits. Any-hit rate of the full collection: about 2.8%.
IP6K1 inhibitor – Primary qHTS assay for small molecule inhibitors of Inositol hexaphosphate kinase 1 (IP6K1). IP6K1 kinase, ADP-Glo luminescence, 2 h; hits give low values. Inositol hexakisphosphate kinase 1 (Homo sapiens), Q92551. activity change, % (series mostly up to about 58 µM). 140,000 compounds, 0.81% hits; in the data active means activity change below about -25%; further: on the % scale 0 is the no-effect control and ±100 the full control effect
Target sequence (Q92551 whole entry, looked up): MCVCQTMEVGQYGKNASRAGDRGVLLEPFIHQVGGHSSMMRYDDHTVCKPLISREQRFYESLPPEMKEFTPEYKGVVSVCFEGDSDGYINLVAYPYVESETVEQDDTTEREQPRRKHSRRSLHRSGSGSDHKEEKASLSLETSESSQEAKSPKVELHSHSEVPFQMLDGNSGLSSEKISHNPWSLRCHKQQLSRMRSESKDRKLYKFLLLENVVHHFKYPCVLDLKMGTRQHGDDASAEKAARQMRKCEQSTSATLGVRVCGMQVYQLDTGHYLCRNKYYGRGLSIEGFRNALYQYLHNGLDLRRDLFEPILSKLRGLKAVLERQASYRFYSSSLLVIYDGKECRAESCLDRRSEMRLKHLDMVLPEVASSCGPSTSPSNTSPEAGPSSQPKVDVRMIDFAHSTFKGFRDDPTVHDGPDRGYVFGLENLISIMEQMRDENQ
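ADP-Glo luminescence measures ADP made by human IP6K1 during a 2 h RT reaction with ATP/IP6 (mix at 1.3 mM/130 uM); top library doses 57.5 and 19.1 uM final.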
SNCA expr inhib – Primary qHTS assay for inhibitors of alpha-synuclein gene (SNCA) expression | HEK-293 SNCA-luciferase knock-in, luminescence, 24 h | Potency, µM (doses to about 57.2 µM), for the others: top-dose activity change, negative = inhibition, most hits filed as inhibitors | 140,000 compounds, 0.17% hits | AID 1671194, 2021;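 further: potency means the concentration at half of the fitted maximal effect; plate controls were DMSO cells for no effect and cell-free wells for full effect; nearly all actives have a fitted effect of over 45% in size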
KDM5B inhibitor – Primary screen for KDM5B Histone Demethylases FDH-coupled qHTS. KDM5B demethylase, FDH-coupled NADH fluorescence (FDH is formaldehyde dehydrogenase). 220,000 compounds, 2.6% hits. Lysine-specific demethylase 5B (Homo sapiens), Q9UGL1. Potency, µM (titrated, usually from 57.7 µM), usual class: inhibitors; further: potency means the concentration at half of the fitted maximal effect; 0% is about no effect; nearly all actives have a fitted effect of over 70% in size
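Measured: NADH fluorescence change, 30 min, RT. System: KDM5BΔAP 200 nM final, H3K4me3 peptide, α-KG, Fe(II), ascorbate, NAD⁺ plus FDH, pH 7.5 HEPES. Compounds: titrated, 10 min pre-incubation with enzyme.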
HEK293 viab – GF-AFC viability counterscreen for inhibitors of alpha-synuclein gene (SNCA) expression | AID 1671193, 2021 | 150,000 compounds, 0.12% hits | HEK-293-SNCA-luc viability, GF-AFC fluorescence, 24 h | Potency, µM (doses to about 57.1 µM), for inactives: at the highest dose activity change, negative = cytotoxicity, most hits filed as cytotoxic;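 further: potency means the concentration at half of the fitted maximal effect; 0% = DMSO-treated cells and -100% = medium-only wells without cells; nearly all actives have a fitted effect of over 30% in size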
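Cytotoxicity counterscreen: after 24 h compound treatment of genome-edited SNCA-luciferase HEK-293 cells, live-cell protease substrate GF-AFC read by fluorescence after 30 min; activity scaled between DMSO (0%) and medium-only (-100%), curves Hill-fitted.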
Active calls of the source: *; i = inactive; u = inconclusive; x = no result shown; [ ] = another dose, or the depositor's remark. Unless noted, the call rests on the fitted dose curve; in most records, active means well fitted curve in the direction sought with a large enough effect; inconclusive means small, poorly fitted or top-dose-only effect, or another doubt; inactive means no such curve, though single readings can be large; an effect the other way counts as inactive or inconclusive.

SMILES	IP6K1 inhibitor	SNCA expr inhib	KDM5B inhibitor	HEK293 viab
O=C(c1cccc2[nH]ccc12)N1CCC(N2C(=O)C3(CCCCC3)C2c2ccncc2)CC1 (stereo not drawn)	0.0	u	22.4µM*	4.5%[12.5 µM]
COc1ccc(CN2C(=O)CO[C@H]3CN(c4nccc(C)n4)C[C@H]32)cc1	-0.1	-16.9%[87.6 µM]	35.5µM*	1.4%[87.6 µM]
CCN(CC)C(=O)[C@@H]1C[C@@H](NC(=O)c2ccn(CC)c(=O)c2)CN1C(C)=O	-6.6	-3.1%	28.2µM*	-13.5%
O=C(CCc1ccnc(N2CCCC2)c1)NCc1ccccc1Cl	15.6	20.8%	u	2.5%
COc1ccc2c(c1)CN(CC=C(C)C)C(=O)CCN2CC(O)COc1ccccc1 (stereo not drawn)	-14.1	x	x	x
Cn1cnc2cc(-c3ccc(F)cc3)cc(C(=O)NCCN3CCOCC3)c21	54.3	16.0%[87.6 µM]	u	-6.8%[87.6 µM]
Cc1ccc2c(C(=O)NCCN3CCCCC3)cc(NC(=O)C(C)C)cc2n1	15.9	10.4%	22.4µM*	0.8%
COc1ccc(C(=O)N2CCC3(C2)C(=O)N(Cc2ccccc2)c2ccccc23)cc1 (stereo not drawn)	-6.6	u	i	11.2µM*
CC#CCn1cc2c3c(cccc31)[C@H](CC(C)C)N[C@H](C(=O)N1CCN(CCOC)CC1)C2	0.0	15.0%	28.2µM*	-21.9%
COc1ccc(C(=O)N2CCC3(C2)C(=O)N(CCc2ccccc2)c2ccccc23)cc1 (stereo not drawn)	-0.5	-10.5%	i	u
CCC(C)C(=O)N1CCC2(CC1)NCCc1c2[nH]c2ccc(OC)cc12 (stereo not drawn)	-4.0	27.4%	31.6µM*	8.7%[12.5 µM]
COc1ccc2[nH]c3c(c2c1)CCNC31CCN(C(=O)c2cccnc2C)CC1	6.3	20µM*	u	-2.6%[12.5 µM]
CN(C)C(=O)CCC[C@@H]1[C@H]2CCCN3CCC[C@@H](CN1C)[C@@H]23	6.2	-12.6%	i	-1.6%
O=C(NCc1nnc2cc(-c3nc(C4CC4)no3)ccn12)c1ccoc1	-0.5	-13.7%	31.6µM*	u
Cc1ccc(-c2nnc([C@H]3CCN(c4nccc(C(F)(F)F)n4)C3)o2)cc1	12.2	-17.7%[87.6 µM]	20µM*	3.9%[87.6 µM]
O=C(NCc1nnc2cc(-c3nc(C4CC4)no3)ccn12)c1cccnc1	6.5	1.3%	28.2µM*	-3.5%
Cn1cnc2cc(-c3ccc(F)cc3)cc(C(=O)NCC3CCOCC3)c21	-7.5	7.5%[87.6 µM]	35.5µM*	3.5%[87.6 µM]
C#CCN(C)C(=O)C[C@@H]1c2nc(-c3cccnc3)sc2C[C@@H]2[C@](C)(CO)[C@H](O)CC[C@]21C	3.7	11.3%	31.6µM*	10.2%
C=CCNC(=O)c1cc(-c2ccc3ccccc3n2)nc2ccccc12	x	x	i	x
N#Cc1ccccc1CN1CCN(c2nccc(CCC(F)(F)F)n2)CC1	10.7	-16.2%	i	7.9%
CCc1noc(-c2cccn3c(CNC(=O)c4cc(Cl)ccc4F)nnc23)n1	-4.6	3.0%	28.2µM*	7.4%
CC(=O)Nc1cc(-c2cn(C)c(=O)n3cc(CN4CC[S+](=O)([O-])CC4)nc23)ccn1	-12.9	2.7%[87.6 µM]	35.5µM*	-3.2%[87.6 µM]
c1cncc(-c2cc3c(cn2)CN(Cc2ccncc2)CCN3)c1	-2.3	9.8%[87.6 µM]	u	-3.3%[87.6 µM]
Cc1ccc2oc(C(=O)Nc3ccc4c(c3)NC(=O)C(C)O4)cc(=O)c2c1 (stereo not drawn)	x	x	i	x
CCc1nnsc1C(=O)N(C)Cc1ccc(Cl)c(Cl)c1	x	x	i	x
SMILES	IP6K1 inhibitor	SNCA expr inhib	KDM5B inhibitor	HEK293 viab
Cc1nn(-c2ccccc2)c2c1C(C(C)C)N(C1CCN(C(=O)Cc3ccc(F)cc3)C1)C2=O (stereo not drawn)	-0.5	x	x	x
O=C1N(Cc2ccccc2F)CCOC12CCN(Cc1ccccc1)CC2	7.5	8.8%[87.6 µM]	u	7.6%[87.6 µM]
Cc1ccc2c(C(=O)N3CCN(C4CCCCC4)CC3)cc(NC(=O)C(C)C)cc2n1	7.9	-0.8%	11.2µM*	-6.2%
Cc1cn2nc(C(=O)N3CCN(C(=O)c4ccco4)CC3)cc2c(N2CCCC2)n1	-1.6	u	31.6µM*	u
O=C(NC1CC1)c1ccc2nnc(C3CC3)n2c1	-14.5	33.0%[87.6 µM]	100µM*	1.3%[87.6 µM]
COC(=O)c1cccc(NC(=O)c2ccc(N3CCCCS3(=O)=O)cc2Cl)c1	x	x	i	x
CCc1ccc(CNC(=O)c2noc(-c3ccc4c(c3)OCO4)n2)cc1	1.9	139.1%	u	15.4%
CSc1nnc(-c2ccccc2NC(=O)c2ccc(C)c(S(=O)(=O)N3CCCC3)c2)o1	x	x	i	x
Cc1ccc(NC(=O)c2nn(C)c(=O)c3ccccc23)c(O)c1	x	x	i	x
O=C(NCC1Cn2cccc2CN1Cc1ccccc1)c1ccsc1 (stereo not drawn)	-1.7	7.2%	25.1µM*	-4.9%
COCCCNc1nc2c([S+](=O)([O-])c3cc(OC)ccc3OC)nnn2c2ccccc12	2.4	-24.9%	79.4µM*	0.7%
CCCC1N=C2c3ccccc3N=C(SCC(=O)Nc3ccccc3)N2C1=O (stereo not drawn)	x	x	i	x
O=C(N1CCC(Cc2nc(C3CC3)n[nH]2)CC1)C1(c2ccccc2)CC1	1.7	-4.5%	17.8µM*	11.8%
Cc1nonc1C1CCCN1c1ccc(-c2nc(COc3ccccc3)no2)cn1 (stereo not drawn)	-11.0	12.6%	28.2µM*	-7.2%
CN(C)CC(=O)N1Cc2ccccc2CC2(CCCN(CC3CCNCC3)C2)C1 (stereo not drawn)	11.8	2.7%	u	-14.0%
O=C(NCc1nnc2cc(-c3nc(C4CC4)no3)ccn12)c1ccccc1Cl	35.7	-29.1%	22.4µM*	-4.5%
CN1CCC2(C1)CN(CC1CCOCC1)c1ccc(C(=O)NCC(F)(F)F)cc12 (stereo not drawn)	3.6	3.1%[87.6 µM]	35.5µM*	5.0%[87.6 µM]
COc1ccc(F)cc1C(=O)NCc1cc2n(n1)CCN(C(=O)N(C)C)C2	-4.4	-21.3%	i	4.7%
CCn1cc(/C=C(\NC(=O)c2ccco2)C(=O)N2CCOCC2)c2ccccc21	x	x	i	x
CCc1noc(-c2ccn3c(CNC(=O)COc4cccc(C)c4)nnc3c2)n1	9.1	-11.4%	u	13.1%
O=C(/C=C/c1ccc(Cl)c(Cl)c1)c1ccc(OC(F)F)cc1OC(F)F	x	x	i	x
Cc1nnn2c(C(=O)N(C)C)cccc12	7.7	22.3%[87.6 µM]	u	-10.4%[87.6 µM]
COC(=O)CNC(=O)c1nc(-c2ccc(F)cc2)c2ccccn12	7.6	19.5%[87.6 µM]	39.8µM*	13.7%[87.6 µM]
Cc1ccsc1C(=O)N[C@@H]1CN(c2ncccn2)C[C@H]1CN(C)C	11.3	3.4%	31.6µM*	0.1%
COc1ccc(NC(=O)N2CCc3c(nc4cc(-c5ccccc5)[nH]n4c3=O)C2)c(C)c1	35.4	-17.1%	20µM*	8.5%
COCCOc1ccc(-c2nc(C)ccc2OC)cc1	10.2	-16.8%	25.1µM*	3.1%
CN(C)C(=O)c1ccn2cncc2c1	4.6	-18.5%[87.6 µM]	35.5µM*	8.4%[87.6 µM]
